Source: PubChem BioAssay (Tox21)
Records with an inconclusive call do not appear. The source made the active and inactive calls. Unless noted, calls follow the shape of the full dose curve.

Key:
[1] = Nuclear factor erythroid 2-related factor 2/antioxidant responsive element (Nrf2/ARE) small molecule agonists: qHTS cell viability counter screen in human keratinocytes (AID 1919968; active = well fitted curve in the direction sought with a large enough effect in the repeat runs; an effect the other way counts as inactive or inconclusive; also: nearly all actives have a fitted effect of over 55% in size; also: potency is read from the fitted curve at half-maximal effect)
Method in brief: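 KeratinoSens cells (HaCaT keratinocytes stably carrying an ARE-luciferase reporter) were seeded at 1,500 cells/well and rested 5 h at 37 C/5% CO2. They were then exposed to compounds in DMSO for 23 h. Viability was read by CellTiter-Fluor fluorescence after 1 h.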

[2] = Nuclear factor erythroid 2-related factor 2/antioxidant responsive element (Nrf2/ARE) small molecule agonists: luciferase reporter gene qHTS assay in human keratinocytes (AID 1919969); also: nearly all actives have a fitted effect of over 35% in size; also: potency is read from the fitted curve at half-maximal effect
[3] = molecular target: Gonadotropin-releasing hormone receptor (Homo sapiens) (UniProt P30968); experiment: Human gonadotropin-releasing hormone receptor (GnRHR) small molecule agonists, calcium flux assay in GnRHR-HEK293 cells (AID 1920063); also: nearly all actives have a fitted effect of over 35% in size
Chain of Gonadotropin-releasing hormone receptor (Homo sapiens) (P30968 whole entry, looked up): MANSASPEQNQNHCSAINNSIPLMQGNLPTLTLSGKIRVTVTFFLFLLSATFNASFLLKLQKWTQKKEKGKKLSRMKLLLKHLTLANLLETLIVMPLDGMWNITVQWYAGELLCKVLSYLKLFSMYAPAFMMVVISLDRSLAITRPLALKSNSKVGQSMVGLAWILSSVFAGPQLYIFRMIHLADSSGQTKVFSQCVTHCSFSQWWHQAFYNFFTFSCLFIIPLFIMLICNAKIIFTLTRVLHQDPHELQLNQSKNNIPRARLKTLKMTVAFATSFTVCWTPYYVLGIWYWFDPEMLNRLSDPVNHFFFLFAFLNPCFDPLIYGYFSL
Method in brief: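 HEK293 cells stably expressing human GnRHR were plated 18 h at 37 °C, loaded with calcium dye 1 h at 37 °C, then given compound in agonist mode; fluorescence (Ex/Em 480/540) read kinetically for 3 min at 1 s intervals.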

[4] = molecular target: KiSS-1 receptor (Homo sapiens) (UniProt Q969F8); experiment: Human kisspeptin (KISS1R) small molecule agonists, calcium flux assay in KISS1R-HEK293 cells (AID 1920064; active = well fitted curve in the direction sought with a large enough effect in the repeat runs; an effect the other way counts as inactive or inconclusive)
Chain of KiSS-1 receptor (Homo sapiens) (Q969F8 whole entry, looked up): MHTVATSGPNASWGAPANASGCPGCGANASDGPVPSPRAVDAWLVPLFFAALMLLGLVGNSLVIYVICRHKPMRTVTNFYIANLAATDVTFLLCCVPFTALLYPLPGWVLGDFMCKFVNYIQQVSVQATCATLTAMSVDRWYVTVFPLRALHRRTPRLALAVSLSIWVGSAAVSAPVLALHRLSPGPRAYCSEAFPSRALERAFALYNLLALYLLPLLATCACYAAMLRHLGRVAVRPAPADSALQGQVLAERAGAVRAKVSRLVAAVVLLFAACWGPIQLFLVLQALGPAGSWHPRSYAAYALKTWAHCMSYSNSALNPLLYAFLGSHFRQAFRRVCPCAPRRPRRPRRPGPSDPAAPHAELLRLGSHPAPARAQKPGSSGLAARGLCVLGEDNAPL
Method in brief: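 HEK293 cells stably expressing human KISS1R were plated 18 h at 37 °C, loaded with calcium dye for 1 h at 37 °C, then given compound by pin tool. Fluorescence (Ex/Em 480/540) was read kinetically for 3 min.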

[5] = G protein-coupled receptor (GPCR) small molecule agonists, calcium flux assay: HEK293 wild type cell line counter screen (AID 1920065)
Method in brief: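 Cells were plated and cultured 18 h at 37 C/5% CO2, then loaded with calcium dye for 1 h at 37 C. Compounds in DMSO were pin-transferred in agonist mode, and fluorescence (Ex/Em 480/540) was read kinetically for 3 min at 1 s intervals.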

[6] = p53 small molecule agonists, cell-based qHTS assay with human liver microsomes: qHTS cell viability counter screen (AID 1963579); also: nearly all actives have a fitted effect of over 45% in size; also: potency is read from the fitted curve at half-maximal effect
Method in brief: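 Tox21 library compounds, delivered from DMSO stocks, were tested on p53RE-bla cells together with 0.5 mg/mL human liver microsomes and 0.5 mg/mL NADPH (final) over 16 h at 37 C; CellTiter-Glo luminescence served as the cytotoxicity measure.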

[7] = p53 small molecule agonists, cell-based qHTS assay: qHTS cell viability counter screen (AID 1963581); also: nearly all actives have a fitted effect of over 45% in size
Method in brief: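 p53RE-bla HCT-116 cells were exposed to compounds for 16 h at 37 C; after the beta-lactamase FRET read in the same wells, CellTiter-Glo was added and luminescence (intracellular ATP) read after 30 min at room temperature.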

[8] = molecular target: 5-hydroxytryptamine receptor 2A (Homo sapiens) (UniProt P28223); experiment: 5-hydroxytryptamine receptor 2A (HTR2A) small molecule antagonists, cell-based qHTS assay (AID 1963586); also: nearly all actives have a fitted effect of over 45% in size
Chain of 5-hydroxytryptamine receptor 2A (Homo sapiens) (P28223 whole entry, looked up): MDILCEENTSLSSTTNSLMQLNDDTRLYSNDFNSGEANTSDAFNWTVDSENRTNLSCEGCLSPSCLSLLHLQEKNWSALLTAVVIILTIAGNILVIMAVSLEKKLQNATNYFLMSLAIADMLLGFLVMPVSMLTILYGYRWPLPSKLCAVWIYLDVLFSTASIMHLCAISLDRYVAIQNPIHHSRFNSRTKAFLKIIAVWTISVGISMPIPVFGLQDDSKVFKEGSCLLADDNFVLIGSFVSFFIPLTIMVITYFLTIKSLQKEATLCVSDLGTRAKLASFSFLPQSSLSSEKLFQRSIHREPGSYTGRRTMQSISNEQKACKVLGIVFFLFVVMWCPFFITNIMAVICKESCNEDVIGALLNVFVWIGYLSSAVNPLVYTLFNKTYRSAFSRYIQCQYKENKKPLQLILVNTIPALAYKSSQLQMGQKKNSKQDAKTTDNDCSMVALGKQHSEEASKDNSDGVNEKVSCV
Method in brief: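 Antagonist-mode intracellular calcium assay: DOI (4 nM) added after 5 min compound pre-incubation at room temperature to dye-loaded HTR2A-CHO cells. Fluorescence followed for 3 min, sampled every second.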

[9] = molecular target: 5-hydroxytryptamine receptor 2A (Homo sapiens) (UniProt P28223); experiment: 5-hydroxytryptamine receptor 2A (HTR2A) small molecule agonists, cell-based qHTS assay (AID 1963587); also: nearly all actives have a fitted effect of over 30% in size
Method in brief: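 CHO cells stably expressing human HTR2A, plated 18 h, loaded with calcium dye 1 h at 37 C. Agonist mode: compounds added and intracellular calcium fluorescence recorded kinetically for 2 min at 1 sec intervals.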

[10] = molecular target: Muscarinic acetylcholine receptor M1 (Homo sapiens) (UniProt P11229); experiment: Cholinergic receptor muscarinic 1 (CHRM1) small molecule antagonists, cell-based qHTS assay (AID 1963588); also: nearly all actives have a fitted effect of over 40% in size; also: potency is read from the fitted curve at half-maximal effect
Chain of Muscarinic acetylcholine receptor M1 (Homo sapiens) (P11229 whole entry, looked up): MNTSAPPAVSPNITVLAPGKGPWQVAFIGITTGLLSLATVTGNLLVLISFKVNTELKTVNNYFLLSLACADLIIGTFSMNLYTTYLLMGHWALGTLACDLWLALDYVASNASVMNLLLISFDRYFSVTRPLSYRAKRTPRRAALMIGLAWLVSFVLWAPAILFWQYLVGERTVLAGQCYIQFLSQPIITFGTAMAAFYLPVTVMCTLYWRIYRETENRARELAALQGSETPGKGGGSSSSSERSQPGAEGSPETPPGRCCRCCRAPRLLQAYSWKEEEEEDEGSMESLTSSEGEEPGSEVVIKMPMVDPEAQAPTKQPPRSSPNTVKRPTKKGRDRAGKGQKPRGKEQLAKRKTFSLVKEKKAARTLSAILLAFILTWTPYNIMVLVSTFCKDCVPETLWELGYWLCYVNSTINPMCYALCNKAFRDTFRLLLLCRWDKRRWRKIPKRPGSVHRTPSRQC
Method in brief: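 CHRM1-CHO calcium-flux assay, antagonist mode. Cells were seeded 18 h, dye-loaded 1 h at 37 C and given compound for 5 min at RT, then acetylcholine was added at 50nM. FDSS fluorescence was read 3 min; 15 concentrations, three runs.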

[11] = molecular target: Muscarinic acetylcholine receptor M1 (Homo sapiens) (UniProt P11229); experiment: Cholinergic receptor muscarinic 1 (CHRM1) small molecule agonists, cell-based qHTS assay (AID 1963589); also: nearly all actives have a fitted effect of over 35% in size
Method in brief: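 CHO cells stably expressing human CHRM1, seeded 18 h at 37 C/5% CO2, dye-loaded 1 h at 37 C, then given compound in agonist mode; intracellular calcium fluorescence read kinetically at 1 s intervals. Fifteen concentrations, three independent runs.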

[12] = cAMP Responsive Elements (CRE) small molecule agonists, cell-based qHTS assay (AID 1963590)
Method in brief: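 CRE-bla HEK 293T cells in DMEM with 10% dialyzed FBS, NEAA, pyruvate and 25 mM HEPES were plated 18 h at 37 C/5% CO2, then exposed to compounds in DMSO for 3 h before LiveBLAzer B/G FRET substrate addition.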

[13] = cAMP Responsive Elements (CRE) small molecule antagonists, cell-based qHTS assay (AID 1963591; active = well fitted inhibition curve with a large enough effect in the signal ratio in the repeat runs, not every such curve was filed as active; the % refers to the signal ratio)
Method in brief: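 CRE-bla HEK293T cells were plated 18 h at 37 °C/5% CO2, pinned with compound in DMSO, then stimulated with NKH477 at 0.25 uM final for 3 h. LiveBLAzer B/G FRET substrate was added and plates incubated 2 h at room temperature.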

[14] = molecular target: Beta-2 adrenergic receptor (Homo sapiens) (UniProt P07550); experiment: Adrenergic beta2 receptor (ADRB2) small molecule antagonists, cell-based qHTS assay (AID 1963592); also: nearly all actives have a fitted effect of over 50% in size; also: potency is read from the fitted curve at half-maximal effect
Chain of Beta-2 adrenergic receptor (Homo sapiens) (P07550 whole entry, looked up): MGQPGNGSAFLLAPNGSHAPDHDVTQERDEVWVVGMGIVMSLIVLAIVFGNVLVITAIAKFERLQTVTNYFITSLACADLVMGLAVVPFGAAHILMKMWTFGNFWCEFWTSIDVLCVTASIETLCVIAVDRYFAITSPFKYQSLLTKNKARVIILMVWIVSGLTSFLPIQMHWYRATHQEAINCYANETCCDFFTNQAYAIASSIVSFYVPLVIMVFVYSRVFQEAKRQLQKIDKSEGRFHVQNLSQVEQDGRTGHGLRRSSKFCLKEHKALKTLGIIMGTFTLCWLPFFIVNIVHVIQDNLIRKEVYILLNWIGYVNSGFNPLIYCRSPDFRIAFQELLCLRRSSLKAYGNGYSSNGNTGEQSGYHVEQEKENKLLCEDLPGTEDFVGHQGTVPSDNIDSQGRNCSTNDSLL
Method in brief: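 Cells (CHO, stable ADRB2 overexpression) incubated 18-20hr at 37C; compounds added from DMSO; agonist mix (1nM isoproterenol, 100uM IBMX, 25uM Ro-20-1724) added; 0.5hr RT; d2-cAMP and anti-cAMP-cryptate added; 1hr RT; 665/615 nm read.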

[15] = molecular target: Beta-2 adrenergic receptor (Homo sapiens) (UniProt P07550); experiment: Adrenergic beta2 receptor (ADRB2) small molecule agonists, cell-based qHTS assay (AID 1963593);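 also: CHO cells stably overexpressing human ADRB2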
Method in brief: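 CHO cells stably over-expressing ADRB2 were plated overnight at 37C, then dosed with compounds plus a stimulation mix containing 100uM IBMX and 25uM Ro-20-1724 for 0.5hr at room temperature. cAMP was measured by HTRF competition, 1hr.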

[16] = molecular target: D(2) dopamine receptor (Homo sapiens) (UniProt P14416); experiment: Dopamine D2 receptor (DRD2) small molecule antagonists, cell-based qHTS assay (AID 1963595; active = well fitted inhibition curve with a large enough effect in the signal ratio in the repeat runs, with a control signal flat; the % refers to the signal ratio)
Chain of D(2) dopamine receptor (Homo sapiens) (P14416 whole entry, looked up): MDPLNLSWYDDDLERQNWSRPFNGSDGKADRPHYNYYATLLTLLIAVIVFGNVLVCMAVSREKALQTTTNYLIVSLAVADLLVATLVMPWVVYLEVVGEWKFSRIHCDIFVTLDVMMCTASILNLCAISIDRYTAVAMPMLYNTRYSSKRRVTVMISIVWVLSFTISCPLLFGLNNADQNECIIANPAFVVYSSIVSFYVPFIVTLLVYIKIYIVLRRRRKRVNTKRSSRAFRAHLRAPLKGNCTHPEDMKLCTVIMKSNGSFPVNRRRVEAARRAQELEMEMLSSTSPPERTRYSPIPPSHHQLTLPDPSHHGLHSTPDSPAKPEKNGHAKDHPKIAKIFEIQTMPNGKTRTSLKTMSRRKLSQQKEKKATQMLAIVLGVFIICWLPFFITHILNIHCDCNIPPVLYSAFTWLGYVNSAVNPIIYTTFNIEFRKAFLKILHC
Method in brief: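 HTRF cAMP read-out at 665 and 620 nm emission (340 nm excitation). Antagonist mode: compounds were tested against 12 nM quinpirole in DRD2-HEK293 cells, with 200 nM NKH477 raising cAMP and 0.1 mM Ro20-1724 blocking its breakdown.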

[17] = p53 small molecule agonists, cell-based qHTS assay with rat liver microsomes: qHTS cell viability counter screen (AID 1963580); also: nearly all actives have a fitted effect of over 45% in size
Method in brief: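 Viability is assessed in parallel with the p53 reporter read: HCT-116 p53RE-bla cells receive compounds plus rat microsomes and NADPH (0.5 mg/mL final apiece), incubate 16 h at 37 C, and then CellTiter-Glo luminescence is recorded.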

[18] = molecular target: D(2) dopamine receptor (Homo sapiens) (UniProt P14416); experiment: Dopamine D2 receptor (DRD2) small molecule agonists, cell-based qHTS assay (AID 1963594); also: nearly all actives have a fitted effect of over 35% in size
Method in brief: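 HEK293 cells stably expressing human DRD2, pre-treated with PDE inhibitor Ro20-1724 (0.1 mM final) and compound 10 min at room temperature, then stimulated with NKH477 (200nM […]) for 30 min. cAMP read by HTRF (665/620 nm).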

[19] = p53 small molecule agonists, cell-based qHTS assay (AID 1963582; active = well fitted activation curve with a large enough effect in the signal ratio in the repeat runs, not every such curve was filed as active; the % refers to the signal ratio)
Method in brief: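 p53RE-bla beta-lactamase reporter cells rested 5 h at 37 C/5% CO2, then received compounds in DMSO by pin transfer and were incubated 16 h at 37 C. LiveBLAzer B/G FRET substrate was loaded for 2 h at room temperature before fluorescence reading.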

Measured: Potency

O=c1c2ccccc2oc2ccccc12
inactive: [1] | [2] | [3] | [4] | [5] | [6] | [7] | [8] | [9] | [10] | [11] | [12] | [13] | [14] | [15] | [16]

CN(C)CC[C@@H](c1ccc(Br)cc1)c1ccccn1
inactive: [1] | [2] | [3] | [4] | [5] | [6] | [17] | [9] | [11] | [12] | [13] | [14] | [15] | [18] | [16]

CCOC(=O)[C@@](C)(N)Cc1ccc(O)c(O)c1
inactive: [1] | [2] | [3] | [4] | [5] | [6] | [17] | [9] | [12] | [13] | [14] | [18] | [16]

Nc1ccc(Oc2ccc(N)c(N)c2)cc1
inactive: [1] | [3] | [4] | [5] | [6] | [17] | [8] | [9] | [10] | [13] | [14] | [15]
active: [2] 6.11 µM

COc1ccc2cc(S(=O)(=O)N[C@H](CC(=O)N[C@H](Cc3ccc(CN4[C@H](C)CCC[C@@H]4C)cc3)C(=O)N(C)C(C)C)c3ccc4c(c3)OCO4)ccc2c1
inactive: [2] | [3] | [4] | [5] | [17] | [8] | [9] | [14] | [15]
active: [1] 41 µM | [6] 43.3 µM | [10] 0.794 µM

O=C1CCCCC1C1CCCCC1 (stereo unspecified)
inactive: [1] | [2] | [3] | [4] | [5] | [6] | [17] | [8] | [9] | [11] | [12] | [14] | [18]

Cn1c(NCCN(CCO)CCCc2ccc([N+](=O)[O-])cc2)cc(=O)n(C)c1=O
inactive: [1] | [2] | [3] | [4] | [5] | [6] | [17] | [10] | [11] | [13] | [14] | [15] | [18] | [16]

Cc1ccccc1N=C(N)Nc1ccccc1C
inactive: [1] | [2] | [3] | [4] | [5] | [6] | [17] | [8] | [9] | [11] | [12] | [13] | [14] | [18] | [16]

CN[C@@H]1[C@@H](O)[C@@H](O[C@@H]2[C@H](O)[C@H](O[C@H]3OC(CN)=CC[C@H]3N)[C@@H](N)C[C@H]2N)OCC1(C)O (stereo partly specified)
inactive: [1] | [2] | [3] | [4] | [5] | [6] | [17] | [12] | [13] | [18]
active: [14] 2.66 µM

NCCCCCCNCCCCCCN
inactive: [1] | [2] | [3] | [4] | [5] | [6] | [17] | [8] | [9] | [11] | [13] | [14] | [18] | [16]

COc1ccnc(CS(=O)c2nc3ccc(OC(F)F)cc3[nH]2)c1OC (stereo unspecified)
inactive: [1] | [2] | [3] | [4] | [5] | [6] | [17] | [12] | [13] | [14] | [18]

COc1ccc2c(c1)c1c3n2CCN(C)C3=NCC1
inactive: [1] | [2] | [3] | [4] | [5] | [6] | [17] | [8] | [9] | [10] | [11] | [12] | [13] | [14] | [18] | [16]

CCN1CCC[C@H]1CNC(=O)c1c(OC)ccc(Br)c1OC
inactive: [1] | [2] | [3] | [4] | [5] | [6] | [17] | [8] | [10] | [12] | [13] | [14] | [15]

O=S(=O)(O)c1ccc(Nc2nc(Nc3ccc(/C=C/c4ccc(Nc5nc(Nc6ccc(S(=O)(=O)O)cc6)nc(N(CCO)CCO)n5)cc4S(=O)(=O)O)c(S(=O)(=O)O)c3)nc(N(CCO)CCO)n2)cc1
inactive: [1] | [2] | [3] | [4] | [5] | [6] | [7] | [19] | [8] | [9] | [10] | [11] | [12] | [14] | [18] | [16]

CN1CCC(OC(c2ccccc2)c2ccccc2)CC1
active: [10] 0.0818 µM
inactive: [1] | [2] | [3] | [4] | [5] | [6] | [17] | [9] | [11] | [12] | [13] | [15] | [18]
